Pf growth 48h: Primary qHTS for delayed death inhibitors of the malarial parasite plastid, 48 hour incubation; 5.9% of 310,000 active; AID 504832, 2011; P. falciparum luciferase growth in erythrocytes, 48 h; Potency, µM (highest dose often 28.7 µM), actives largely listed as inhibitors
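Luminescence readout; reporter = integrated firefly luciferase in P. falciparum. RBC culture at 2% hematocrit, 0.1% parasitemia final, 37 C/5% CO2; decreased signal taken as growth inhibition.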
Sm TGR inh: qHTS Assay for the Inhibitors of Schistosoma Mansoni Peroxiredoxins | Schistosoma mansoni thioredoxin glutathione reductase (TGR), Q962Y6 | AID 485364, 2010 | Potency, µM (titrated, usually from 114 µM), actives largely listed as inhibitors | 3% of 360,000 active | purified TGR, DTNB reduction, TNB absorbance 405 nm; further: nearly all actives have a fitted effect of over 60% in size
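Kinetic colorimetric format: TGR-catalysed, NADPH-driven DTNB reduction monitored via TNB absorbance. Enzyme dispensed at 20 nM; compound exposure 15 min at room temperature before reaction start.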
Giardia FBPA inh: qHTS Assay for Inhibitors of Fructose-1,6-bisphosphate Aldolase from Giardia Lamblia | A8B2U2 | purified Giardia FBPA | Potency, µM (doses to about 59.6 µM), most hits filed as inhibitors | 0.71% of 290,000 active; further: nearly all actives have a fitted effect of over 55% in size
Target sequence (A8B2U2 whole entry, looked up): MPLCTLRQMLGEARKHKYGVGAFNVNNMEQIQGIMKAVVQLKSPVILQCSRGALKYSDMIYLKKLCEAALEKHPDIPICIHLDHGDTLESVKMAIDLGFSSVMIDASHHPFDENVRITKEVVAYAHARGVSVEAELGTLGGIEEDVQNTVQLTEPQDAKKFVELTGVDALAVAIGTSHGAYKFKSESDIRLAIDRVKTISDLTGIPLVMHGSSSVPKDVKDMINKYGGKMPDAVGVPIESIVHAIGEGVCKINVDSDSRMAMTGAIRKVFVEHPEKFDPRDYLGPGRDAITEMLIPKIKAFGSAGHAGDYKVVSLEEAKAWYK
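40 nM FBPA preincubated 10 min at RT with compound (up to 57.5 uM final), then substrate plus GAPDH/TPI/NAD/arsenate coupling and diaphorase/resazurin added. Fluorescence read after 20 min at RT, 525/598 nm.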
Pf growth 96h: Primary qHTS for delayed death inhibitors of the malarial parasite plastid, 96 hour incubation; P. falciparum luciferase reporter growth, 96 h; Potency, µM (series often up to 28.7 µM), usual class: inhibitors; 6.9% of 320,000 active
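Delayed-death screen, second-generation endpoint: infected erythrocytes, 2% hematocrit, 0.05% parasitemia final; 96 hours at 37 C, 5% CO2; luciferase detection reagent; luminescence decrease equals reduced growth.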
HCMV inh: qHTS Assay for inhibitors of the human cytomegalovirus (HCMV); 4.5% of 410,000 active; activity change, negative = inhibition, % at 57.5 µM; HFF cells, HCMV-luciferase reporter, 72 h; stronger effect = lower value; in the data active means activity change below about -60%; inconclusive means no clear call, values can overlap the other calls; inactive means above about -39%
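Steps: HFFs plated, 16 h 37C; compounds added; HCMV-luciferase added to MOI 1 PFU/cell; 72 h 37C; OneGlo reagent, 5 min room temperature; luminescence read, normalized to controls.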
Large screens that a line does not name were inactive. Hits are enriched below; roughly 14% of the tested compounds scored in any of these assays. Unless noted, the call rests on the fitted dose curve; in most records, active means well fitted curve in the direction sought with a large enough effect; inconclusive means small, poorly fitted or top-dose-only effect, or another doubt; inactive means no such curve, though single readings can be large; an effect the other way counts as inactive or inconclusive.

CCN(CC)C(=O)CC(c1ccc(OC)cc1)c1c(OC)cc(OC)c2c(-c3ccccc3)cc(=O)oc12 (centres undefined)	none (no result: Pf growth 48h, Sm TGR inh, Pf growth 96h, HCMV inh)
COc1ccc(C(=O)N/N=C/c2ccc(OC)c(CN3CCCc4ccccc43)c2)cc1	Pf growth 48h 1.17µM, HCMV inh inconclusive
O=C1C=CC(=O)c2c(O)c(N3CCN(CCO)CC3)c(Cl)c(O)c21	HCMV inh -100 (no result: Pf growth 48h, Sm TGR inh, Giardia FBPA inh, Pf growth 96h)
O=C(NCCCCC(NC(=O)c1ccccc1)C(=O)O)OCc1ccccc1 (centres undefined)	none (no result: Pf growth 48h, Sm TGR inh, Giardia FBPA inh, Pf growth 96h)
CCCCc1ccc(C(=O)O)nc1	Pf growth 48h inconclusive, Giardia FBPA inh 16µM, Pf growth 96h inconclusive
COc1ccc(NS(=O)(=O)c2ccc3ccccc3c2)c2ncccc12	Pf growth 48h 2.94µM, HCMV inh -92.1
CCN(CC)C(=O)C(=O)c1cn(CC(=O)N2CCc3ccccc3C2)c2ccccc12	Pf growth 48h inconclusive, Sm TGR inh 45µM, HCMV inh inconclusive
O=C(c1cccc(S(=O)(=O)N2CCCC2)c1)N1CCN(Cc2ccccc2)CC1	Pf growth 48h inconclusive, Pf growth 96h inconclusive (no result: Giardia FBPA inh)
COc1ccccc1NC(=O)c1cc2c(=O)oc3ccc(C)cc3c2s1	none (no result: Pf growth 48h, Giardia FBPA inh, Pf growth 96h)
COc1ccccc1C(=O)Nc1cccc2cccnc12	Sm TGR inh inconclusive
Cc1cccc2c1N(C(=O)c1ccco1)C(C)(C)c1ssc(=S)c1-2	Pf growth 48h inconclusive, Pf growth 96h 5.2µM, HCMV inh inconclusive
N#CCC(=O)Nc1ccc(C(=O)N2CCN(S(=O)(=O)c3ccc4ccccc4c3)CC2)cc1	Pf growth 48h 15µM, Pf growth 96h inconclusive, HCMV inh inconclusive
CCn1c(=O)c(C(=O)CN2CCN(S(=O)(=O)c3ccc(C)cc3C)CC2)c(N)n(Cc2ccccc2)c1=O	Pf growth 48h inconclusive, Pf growth 96h 8.3µM
CCc1ccc(C(=O)c2cn(Cc3ccccc3)c3cc(OC)c(OC)cc3c2=O)cc1	HCMV inh -65 (no result: Pf growth 48h, Giardia FBPA inh, Pf growth 96h)
CCCCC(=O)NC(c1ccccc1OC)c1ccc2cccnc2c1O (centres undefined)	Pf growth 48h 1.9µM, Pf growth 96h 2.1µM, HCMV inh active
Cc1c(-c2ccccc2Cl)nc2ccccc2c1C(=O)O	none
CCCCn1c(O)c(N=Nc2ccccn2)c2ccccc21	Pf growth 96h inconclusive
O=C(c1ccco1)N1CCN(C(=O)c2cc3ccccc3oc2=O)CC1	none (no result: Giardia FBPA inh)
Cc1cc(/C=N\NC(=O)CC(=O)NC2CCCCC2)c(C)n1-c1cccc(Cl)c1Cl	Pf growth 96h 8.28µM
CCN(CC)S(=O)(=O)c1ccc(NC(=O)CN(c2ccc(OC)cc2OC)S(C)(=O)=O)cc1	Pf growth 48h 9.28µM
O=C(Nc1nc2ccccc2s1)c1cccn(Cc2ccccc2)c1=O	none (no result: Pf growth 48h, Giardia FBPA inh, Pf growth 96h)
OCCCc1n[nH]c(=S)n1-c1ccccc1	Pf growth 48h inconclusive, Sm TGR inh 45µM
CCOCCCNC(=O)c1cn(C)c2ccc(S(=O)(=O)N3CCCCC3)cc2c1=O	Pf growth 96h inconclusive (no result: Giardia FBPA inh)
COC(=O)N1CCC2(CCCN(c3ccccn3)C2)CC1	none (no result: Pf growth 48h, Sm TGR inh, Pf growth 96h, HCMV inh)
CCOC(=O)N1CCN(CC(O)COC2CC(C)CCC2C(C)C)CC1 (centres undefined)	Pf growth 48h inconclusive (no result: Pf growth 96h)
Cc1cc(O)c(C=Nc2ccc(Cl)cn2)c(=O)o1	Sm TGR inh inconclusive, Giardia FBPA inh inconclusive (no result: Pf growth 48h)
COc1ccc(C(CCN2CCCCC2)c2c(OC)cc(OC)c3c(-c4ccccc4)cc(=O)oc23)cc1 (centres undefined)	Pf growth 48h 10.4µM, Pf growth 96h 9.28µM
CSCCC(NC(=O)c1ccccc1Br)C(=O)N1CCN(C(C)=O)CC1 (centres undefined)	none (no result: Giardia FBPA inh)
CCCCN(C=O)c1c(CC)nc2c(OCCOc3ccccc3)cccn12	none (no result: Pf growth 48h, Sm TGR inh, Giardia FBPA inh, Pf growth 96h)

Source: PubChem (National Center for Advancing Translational Sciences (NCATS))
